Only some compounds are listed: those with a hit (about 1.1% of all), similar ones and a draw of the others.
Six1-Eya2 inh = qHTS Assay for Inhibitors of the Six1/Eya2 Interaction; Homeobox protein SIX1 (Homo sapiens) + Protein phosphatase EYA2 (Homo sapiens), …; AlphaScreen GST-Six1/His-Eya2 binding, biochemical; hits give low values; activity change, % (no concentration beside the values); actives 0.56% (n = 360,000); AID 651725, 2012; in the data active means activity change below about -65%; inconclusive means mostly about -30% to -63%; further: on the % scale 0 is the no-effect control and ±100 the full control effect
Target sequence (O00167 whole entry, looked up): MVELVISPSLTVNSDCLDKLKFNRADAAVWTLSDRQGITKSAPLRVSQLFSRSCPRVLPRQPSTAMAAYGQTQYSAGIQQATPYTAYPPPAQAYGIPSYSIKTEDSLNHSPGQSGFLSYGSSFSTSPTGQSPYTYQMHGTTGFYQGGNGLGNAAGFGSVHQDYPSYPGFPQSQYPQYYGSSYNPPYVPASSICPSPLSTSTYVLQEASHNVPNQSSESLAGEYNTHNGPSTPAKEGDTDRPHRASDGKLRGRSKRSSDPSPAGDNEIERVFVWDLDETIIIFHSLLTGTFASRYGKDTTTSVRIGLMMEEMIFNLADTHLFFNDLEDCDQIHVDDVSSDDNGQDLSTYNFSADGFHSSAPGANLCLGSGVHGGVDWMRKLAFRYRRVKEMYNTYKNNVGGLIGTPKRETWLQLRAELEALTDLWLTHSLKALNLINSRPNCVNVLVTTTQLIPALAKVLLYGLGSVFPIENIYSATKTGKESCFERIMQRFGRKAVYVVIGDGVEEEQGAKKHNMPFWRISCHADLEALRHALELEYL
Target sequence (Q15475 whole entry, looked up): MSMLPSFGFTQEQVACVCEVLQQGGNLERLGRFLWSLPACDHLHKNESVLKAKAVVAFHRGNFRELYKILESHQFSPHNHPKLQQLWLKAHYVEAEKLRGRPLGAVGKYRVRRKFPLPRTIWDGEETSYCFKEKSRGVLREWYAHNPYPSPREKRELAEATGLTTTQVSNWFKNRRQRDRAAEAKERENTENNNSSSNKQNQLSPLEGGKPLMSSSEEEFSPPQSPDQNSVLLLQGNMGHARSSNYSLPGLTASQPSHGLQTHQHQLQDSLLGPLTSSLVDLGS
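Homogeneous AlphaScreen proximity assay pairing GST-Six1 with His-tagged Eya2 (added as 5X mix: 250 nM and 500 nM) in 50 mM Tris pH 8.0, 300 mM NaCl, 1 mM TCEP. Glutathione donor and nickel acceptor beads; 1 h, 37 °C, dark.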
Mito fusion yeast = qHTS Assay for Small Molecule Inhibitors of Mitochondrial Division or Activators of Mitochondrial Fusion; S. cerevisiae fusion-defective mutant growth rescue, CellTiterGlo 48 h; Potency, µM (doses to about 46.1 µM), inactives show at the top dose growth rescue (activation), hits mostly activators; actives 0.23% (n = 320,000); AID 485298, 2010; further: potency means the concentration at half of the fitted maximal effect; % of control where 0% means no effect; nearly all actives have a fitted effect of over 45% in size
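S. cerevisiae fusion-defective temperature-sensitive mutants (e.g. fzo1-1, mgm1-5) grown 48 h at 37C in YPEG (ethanol/glycerol non-fermentable) medium with 23 nl compound per well; growth rescue read as CellTiterGlo luminescence.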
MBNL1 CUG block = qHTS Assay for Inhibitors of MBNL1-poly(CUG) RNA binding. Potency, µM (top dose mostly 57.5 µM), for the others: at the highest dose activity change, negative = inhibition, most hits filed as inhibitors. actives 0.036% (n = 280,000). TR-FRET MBNL1-His/biotin-(CUG)12 binding, 665/545 ratio. Muscleblind-like protein 1 (Homo sapiens), Q9NR56; active means well fitted inhibition curve with a large enough effect in the signal ratio, with a control signal flat, not every such curve was filed as active; inconclusive means small, poorly fitted or top-dose-only effect, or effect the other way, or a change in a side signal; inactive means no such curve, though single readings can be large or run the other way; the % refers to the signal ratio; further: potency means the concentration at half of the fitted maximal effect; on the % scale 0 is the no-effect control and ±100 the full control effect
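His-tagged MBNL1 binding to biotinylated (CUG)12 RNA was measured by TR-FRET using terbium anti-His antibody (0.055 ng/ul final) and streptavidin-XL665 (5 nM final). Compounds were titrated 92 nM to 58 uM; 60 min at room temperature.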
CtBP-E1A inh = qHTS Assay for Inhibitors of the CtBP/E1A Interaction; CtBP / adenovirus E1A interaction (AlphaScreen); AlphaScreen GST-E1A/His-CtBP binding, 1536-well; hits give low values; activity change, % (test concentration not listed); actives 0.49% (n = 340,000); AID 651724, 2012; in the data active means activity change below about -65%; inconclusive means mostly about -30% to -63%; further: on the % scale 0 is the no-effect control and ±100 the full control effect
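In 5 uL wells, 23 nL compound meets equimolar GST-E1A and His-CtBP (5X stock 125 nM each) for 2 h, 37 °C. Beads (5X, 50 ug/mL) then 1 h, 37 °C, dark.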
uPA generation = qHTS for Inhibitors of Cell Surface uPA Generation; cell surface uPA generation assay, qHTS; Potency, µM (doses to about 38.3 µM), inactives show at the highest dose activity change, negative = inhibition, most hits filed as inhibitors; actives 0.31% (n = 330,000); AID 540303, 2011; active means well fitted inhibition curve with a large enough effect; inconclusive means small, poorly fitted or top-dose-only effect; inactive means no such curve, though single readings can be large or run the other way; tested in mouse RAW 264.7 cells; further: potency means the concentration at half of the fitted maximal effect; on the % scale 0 is the no-effect control and ±100 the full control effect; nearly all actives have a fitted effect of over 55% in size
MBNL1 TRFRET = qHTS Assay for Inhibitors of MBNL1-poly(CUG) RNA binding: Initial hit validation from the primary screen; shares compounds with MBNL1 CUG block; TR-FRET MBNL1-His / biotin-(CUG)12 binding, 60 min; Potency, µM (doses to about 57.6 µM), inactives show top-dose activity change, negative = inhibition, actives largely listed as inhibitors; actives 50% (n = 140); AID 493199, 2011
MBNL1 AlphaScrn = qHTS Assay for Inhibitors of MBNL1-poly(CUG) RNA binding: Initial hit validation in AlphaScreen assay for MBNL1-(CUG)12 binding; AlphaScreen MBNL1-His / biotin-(CUG)12 binding; shares compounds with MBNL1 CUG block; AID 493205, 2011; actives 30% (n = 140); Potency, µM (titrated, usually from 57.7 µM), for the others: top-dose activity, negative = inhibition, usual class: inhibitors
MBNL1 HTRF CS = qHTS Assay for Inhibitors of MBNL1-poly(CUG) RNA binding: Counterscreen HTRF assay; His-Menin/biotin-MLL peptide TR-FRET counterscreen; shares compounds with MBNL1 CUG block; actives 20% (n = 120); Potency, µM (series often up to 57.6 µM), for inactives: at the highest dose activity, negative = inhibition, usual class: inhibitors
* marks the source's active call; other numbers are inactive results; ? = inconclusive; / = not tested or not shown; [ ] = another dose, or the depositor's remark. Unless noted, the call rests on the fitted dose curve; in most records, active means well fitted curve in the direction sought with a large enough effect; inconclusive means small, poorly fitted or top-dose-only effect, or another doubt; inactive means no such curve, though single readings can be large; an effect the other way counts as inactive or inconclusive.

SMILES	Six1-Eya2 inh	Mito fusion yeast	MBNL1 CUG block	CtBP-E1A inh	uPA generation	others
O=C(O)CC(NC(=O)C12CC3CC(CC(C3)C1)C2)c1cc([N+](=O)[O-])ccc1Cl (stereo not given)	40	3.5µM*	?	-1	13%
CC(Oc1ccc(F)cc1)C(=O)Nc1nc(-c2ccccn2)cs1 (stereo not given)	-28	?	/	-79*	-7%
COc1cc(NC(=O)C2CC(c3ccccc3O)=NO2)cc(OC)c1OC (stereo not given)	-2	/	/	-5	/
Cc1onc(-c2ccccc2)c1C(=O)NNC(=O)c1ccccc1Br	-4	6%	/	/	-2%
O=C(NN=Cc1cc(Cl)ccc1[N+](=O)[O-])c1cccc2ccccc12	-4	/	/	1	4%
CCOc1ccc(OCC)c(NS(=O)(=O)c2c(C)[nH]c(=O)[nH]c2=O)c1	/	2%	/	/	/
CC[C@]12c3[nH]c4ccc(Cl)cc4c3CCN1C(=O)[C@@H](CC(=O)NCCC1=CCCCC1)C[C@@H]2C(=O)N1CCN(C(=O)c2ccco2)CC1	-12	/	/	-1	?
COc1ccccc1N1CCN(C(=O)c2sc3ncnc(N4CCN(c5ccccn5)CC4)c3c2C)CC1	-20	3%	-4%	-11	-13%
Nc1nc(-c2ccccc2)c(N=Nc2ccccc2Cl)s1	-76*	?	36%	-67*	-2%
CC(Sc1ncc(C#N)c(N)n1)C(=O)Nc1ccccc1 (stereo not given)	-1	4%	40µM*	2	2%	MBNL1 TRFRET=-1%;MBNL1 AlphaScrn=?;MBNL1 HTRF CS=-2%
COc1ccc(-c2nc3ccncc3[nH]2)cc1OC	-3	-5%	20µM*	1	-12%	MBNL1 TRFRET=6.5µM*;MBNL1 AlphaScrn=-8%;MBNL1 HTRF CS=18µM*
CC1CCc2sc(NC(=O)c3ccc(N4C(=O)CCC4=O)cc3)c(C(N)=O)c2C1 (stereo not given)	-2	1%	2%	2	-6%
COc1cc2c(cc1OC)-c1cc(N3CCCCCC3)nc(=O)n1CC2	?	21%	0%	3	-10%
NC[C@H](O)c1ccc(O)c(O)c1	?	-5%	/	-20	?	MBNL1 TRFRET=6.5µM*;MBNL1 AlphaScrn=?;MBNL1 HTRF CS=?
C/C(=N/NC(=O)CNC(=O)c1ccccn1)c1ccccc1	5	12%	-4%	/	12%
COc1cc(O)cc(/C=C/c2ccccc2)c1	-7	/	/	-17	-1%
CCOC(=O)N1CCN(Cc2ccccc2Cl)CC1	8	8%	-8%	6	/
COc1ccccc1-c1c(C)[nH]n2c(=O)c(Cc3ccccc3)c(C)nc12	-16	-2%	-7%	-4	-25%
Oc1ccc(N=Nc2ccccc2-c2nn[nH]n2)c(O)c1	-86*	-7%	?	/	-4%
COc1ccc(S(=O)(=O)N(CCc2ccccc2)CC(=O)N/N=C/c2ccc3c(c2)OCO3)cc1	1	-3%	?	-11	-5%
O=C(NCc1ccc(F)cc1F)[C@@H]1CCCN1C(=O)[C@@H]1CCCN1C(=O)c1cccc2ccccc12	15	/	/	-3	/
CC(C)(C)c1ccc(C(=O)N2CCC2(C)C(=O)Nc2ccc3nc[nH]c3c2)cc1 (stereo not given)	2	/	/	-12	/
O=C(Nc1nc(-c2ccccn2)cs1)c1ccc(Br)s1	?	24%	13%	-71*	/
COc1cccc(C2CC(=O)Nc3c2c(=O)nc2c(C)cccn32)c1OC (stereo not given)	/	8%	/	/	/
COc1cc(C(=O)N/N=C/c2ccc(OC)c(CN3CCN(c4ccc(F)cc4)CC3)c2)ccc1O	?	0%	32µM*	/	-2%	MBNL1 TRFRET=?;MBNL1 AlphaScrn=-29%;MBNL1 HTRF CS=-18%
SMILES	Six1-Eya2 inh	Mito fusion yeast	MBNL1 CUG block	CtBP-E1A inh	uPA generation	others
CNC[C@H](O)c1ccc(O)c(O)c1	-7	-7%	22µM*	-2	?	MBNL1 TRFRET=-14%;MBNL1 AlphaScrn=-2%;MBNL1 HTRF CS=4%
CN(C)c1ccc(C(c2ccc(N(C)C)cc2)c2ccc([N+](=O)[O-])cc2)cc1	-83*	8%	12%	?	0%
CCNC(=S)NNC(=O)c1ccccn1	-95*	-11%	-4%[11.5 µM]	-96*	-12%
COc1ccc2[nH]c(C(=O)N/N=C/c3ccc(O)cc3O)cc2c1	-80*	7%	8%	/	?
Cc1ccc(-n2nc3c(=O)n(CC(=O)NCCCc4ccccc4)nc(C)c3c2C)cc1	6	1%	1%	/	0.5µM*
CCCNC(=O)c1cc(C2CCCCN2C(=O)c2ccc(OC)cc2)on1 (stereo not given)	4	/	/	1	/
CCOc1cccc(/C=N/NC(=O)c2cccnc2)c1O	?	0%	29%	/	10µM*
COC(=O)c1ccc2nc(-c3ccc(C#N)cc3)c(Cc3cccc(Cl)c3)n2c1	-2	/	/	3	/
CCOC(=O)[C@]12CCCC=C1N(Cc1ccc3c(c1)OCO3)C(=O)[C@H](CC(=O)NCc1cccc(C(F)(F)F)c1)C2	-10	/	/	0	/
Nc1nn2c(C(F)(F)F)cc(=O)[nH]c2c1N=Nc1cccc(F)c1	-17	0%	5%	-6	1%
O=C1c2ccccc2C(=O)C12OC2c1cccc2ccccc12 (stereo not given)	40	1%	25µM*	-25	-2%	MBNL1 TRFRET=-22%;MBNL1 AlphaScrn=?;MBNL1 HTRF CS=7%

Source: PubChem BioAssay
